This passage reports Potency and outcome results from PubChem BioAssay (Tox21).

Molecules are shown by their SMILES. Several values for one entry are separate records, joined by “and”; a condition that tells them apart may be missing. Identical values can stand only once. Records with an inconclusive call do not appear. Activity calls are given as the source filed them. Unless noted, calls follow the shape of the dose curve; as a rule, active = well fitted curve in the direction sought with a large enough effect in the repeat runs; inconclusive = weak or mixed curves; inactive = no such curve, though single readings can be large; an effect the other way counts as inactive or inconclusive.

The nature of experiment [1]: qHTS assay for identifying genotoxic compounds that show differential cytotoxicity against isogenic chicken DT40 cell lines with known DNA damage response pathways - wild type cell line (AID 743012). Also: nearly all actives have a fitted effect of over 60% in size. Also: potency is read from the fitted curve at half-maximal effect. In a few lines: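 Endpoint: CellTiter-Glo luminescence, 30 min RT. Cells: wild type DT40, 300/well. Exposure: compounds in DMSO, 40 h, 37 C/5% CO2, after ~0.5 h pre-incubation.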

The nature of experiment [2]: qHTS assay to identify small molecule antagonists of the androgen receptor (AR) signaling pathway - cell viability counter screen (AID 743033; also: nearly all actives have a fitted effect of over 45% in size; also: potency is read from the fitted curve at half-maximal effect).
Experiment [3] in a line: qHTS assay to identify small molecule antagonists of the androgen receptor (AR) signaling pathway using the MDA cell line - cell viability counter screen (AID 743041; also: nearly all actives have a fitted effect of over 45% in size; also: potency is read from the fitted curve at half-maximal effect). The gist of the method: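 qHTS viability read-out; MDA-kb2 AR-luc; R1881-stimulated; 16 h exposure at 37C, 0% CO2; CellTiter-Fluor, 30 min; fluorescence intensity.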
Experiment [4] is described as follows: qHTS assay for identifying genotoxic compounds that show differential cytotoxicity against isogenic chicken DT40 cell lines with known DNA damage response pathways - Rev3 mutant cell line (AID 743014). Also: nearly all actives have a fitted effect of over 55% in size. Also: potency is read from the fitted curve at half-maximal effect.
Experiment [5] in a line: qHTS assay for identifying genotoxic compounds that show differential cytotoxicity against isogenic chicken DT40 cell lines with known DNA damage response pathways - Rad54/Ku70 mutant cell line (AID 743015). Also: nearly all actives have a fitted effect of over 60% in size. Also: potency is read from the fitted curve at half-maximal effect.
In experiment [6] the target is Androgen receptor (Homo sapiens) (UniProt P10275). As to the kind of experiment: qHTS assay to identify small molecule agonists of the androgen receptor (AR) signaling pathway using the MDA cell line (AID 743040; also: nearly all actives have a fitted effect of over 20% in size). In a few lines:
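Agonist activity is measured as luciferase luminescence in human MDA-kb2 cells whose MMTV reporter responds to both AR and GR. Compounds in DMSO incubate 16 h at 37C, 0% CO2, and ONE-Glo is read after 30 min.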

Experiment [7] has the same target. Description: qHTS assay to identify small molecule agonists of the androgen receptor (AR) signaling pathway (AID 743036; active = well fitted activation curve with a large enough effect in the signal ratio in the repeat runs, with a control signal flat, not every such curve was filed as active; the % refers to the signal ratio). The gist of the method: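 Reporter line: GeneBLAzer AR-UAS-bla-GripTite (HEK293). Steps: plate cells, 4 h rest, add compounds, 16 h at 37C, add LiveBLAzer B/G substrate, 2 h at RT, read fluorescence.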
The target is the same in experiment [8]. Description: qHTS assay to identify small molecule antagonists of the androgen receptor (AR) signaling pathway (AID 743035; active = well fitted inhibition curve with a large enough effect in the signal ratio in the repeat runs, not every such curve was filed as active; the % refers to the signal ratio; also: potency is read from the fitted curve at half-maximal effect). In a few lines:
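R1881 agonist challenge of a HEK293 UAS-beta-lactamase AR reporter line in the presence of compound (16 h, 37C); signal taken as FRET fluorescence after 2 h with LiveBLAzer B/G substrate at room temperature.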

The target is the same in experiment [9]. Description: qHTS assay to identify small molecule antagonists of the androgen receptor (AR) signaling pathway using the MDA cell line (AID 743042; also: nearly all actives have a fitted effect of over 55% in size; also: potency is read from the fitted curve at half-maximal effect). In a few lines:
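MDA-kb2 cells (human breast carcinoma, stably carrying an MMTV-luciferase reporter responsive to AR and GR) were plated at 3,000 cells/well and preincubated 5 hr at 37C, then given compound plus R1881 agonist for 16 h. ONE-Glo luminescence was read.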

Androgen receptor (Homo sapiens), sequence (P10275 whole entry, looked up): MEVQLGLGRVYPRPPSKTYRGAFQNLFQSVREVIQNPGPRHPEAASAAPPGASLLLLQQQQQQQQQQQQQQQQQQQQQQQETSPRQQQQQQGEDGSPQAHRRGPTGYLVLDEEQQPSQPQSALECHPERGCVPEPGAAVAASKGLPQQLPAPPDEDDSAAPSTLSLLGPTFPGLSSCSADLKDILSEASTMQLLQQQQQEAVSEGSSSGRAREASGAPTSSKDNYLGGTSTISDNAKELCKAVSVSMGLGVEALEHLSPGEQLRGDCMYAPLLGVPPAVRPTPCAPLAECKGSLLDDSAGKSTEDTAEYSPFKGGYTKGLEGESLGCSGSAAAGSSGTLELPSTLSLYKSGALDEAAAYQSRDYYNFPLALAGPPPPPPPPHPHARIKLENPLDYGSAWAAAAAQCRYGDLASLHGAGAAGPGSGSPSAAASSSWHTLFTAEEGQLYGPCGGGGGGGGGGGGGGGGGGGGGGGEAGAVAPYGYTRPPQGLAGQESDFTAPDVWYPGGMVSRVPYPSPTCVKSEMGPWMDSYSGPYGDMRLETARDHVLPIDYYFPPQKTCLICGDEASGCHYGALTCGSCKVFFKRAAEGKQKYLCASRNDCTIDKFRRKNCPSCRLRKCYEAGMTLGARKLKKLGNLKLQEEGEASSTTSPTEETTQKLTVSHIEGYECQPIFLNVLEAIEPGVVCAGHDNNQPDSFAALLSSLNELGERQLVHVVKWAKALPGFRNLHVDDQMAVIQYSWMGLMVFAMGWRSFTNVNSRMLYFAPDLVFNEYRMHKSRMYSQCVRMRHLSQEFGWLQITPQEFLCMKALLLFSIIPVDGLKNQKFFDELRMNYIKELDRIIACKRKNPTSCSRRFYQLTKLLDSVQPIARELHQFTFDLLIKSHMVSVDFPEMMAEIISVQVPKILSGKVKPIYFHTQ

Regarding `COc1cc(C(=O)NS(=O)(=O)c2ccccc2C)ccc1Cc1cn(C)c2ccc(NC(=O)OC3CCCC3)cc12`, the Potency entry in experiment [1], in experiment [2] and in experiment [3] was “inactive” throughout.

With `CCOC(=O)C1=C(C)NC(C)=C(C(=O)OCC)C1c1ccccc1/C=C/C(=O)OC(C)(C)C`, the Potency in experiment [1] was 2.66 µM (active); in experiment [4], 3.76 µM (active); in [5], 5.96 µM (active). Further, the Potency result in experiment [2], in [6] and in [3] was “inactive” in each case.

Turning to `CC(O)C#CC(C)O` (configuration not stated), the Potency in experiment [1] is 9.59 µM (active); in experiment [4], 7.62 µM (active); in experiment [5], 10.8 µM (active); in experiment [2], 48.5 µM (active). Besides, in experiment [3], the Potency entry was “inactive”.

As for `C/C=C/C(=O)Oc1c(CCCCCC(C)C)cc([N+](=O)[O-])cc1[N+](=O)[O-]`, the Potency in [1] was 3.44 µM (active); in experiment [4] it was 3.44 µM (active); in [5], 2.43 µM (active); in [2], 7.76 µM (active); in experiment [3], 7.7 µM (active).

Take `CCO[Si](CCCSSSSCCC[Si](OCC)(OCC)OCC)(OCC)OCC`: the values for the Potency in experiment [4] and in experiment [5] were 61.2 µM (active) and 38.6 µM (active), respectively. Further, the Potency result in experiment [3] is “inactive”.

`CCCCCCCCCCOCC(O)CN` (configuration not stated): the Potency in experiment [1] was 4.73 µM (active); in [4] it was 6.68 µM (active); in experiment [5] it was 7.5 µM (active). The Potency entry in [2] and in [6] was “inactive” in each case. In addition, the outcome in experiment [7] was inactive.

With `O=C1Nc2ccc(Cl)cc2[C@@](C#CC2CC2)(C(F)(F)F)O1`, the Potency was 26.6 µM (active) in experiment [1], 26.6 µM (active) in [4] and 21.1 µM (active) in [5]. Moreover, in [3], the Potency entry was “inactive”.

Take `Cc1c(C(=O)O)cccc1[N+](=O)[O-]`: the Potency in experiment [1] is 62.1 µM (active). Further, the Potency result in experiment [8], in experiment [6] and in [3] was “inactive” throughout. Further, the call in experiment [7] was inactive.

For the compound `NC(=O)c1nc(-c2cccc(-c3cc(F)ccc3OCC(F)(F)C(F)(F)F)c2)n[nH]1`, the Potency in experiment [1] was 17.2 µM (active); in experiment [4], 24.3 µM (active); in experiment [5], 13.7 µM (active); in experiment [2] it was 21.9 µM (active); in experiment [8] it was 13.8 µM (active); in experiment [3], 61.1 µM (active). Also, in experiment [9], the Potency was 61.1 µM (active). Further, the Potency entry in experiment [6] was “inactive”.

In the case of `CC(C)(C)C1=CC(=O)C=C(C(C)(C)C)C1=O`, the Potency result in [1], in experiment [2] and in experiment [3] was “inactive” throughout.

In the case of `CCN(CC)c1ccc(N)cc1`, the Potency in [1] is 5.6 µM (active); in [4], 4.45 µM (active); in [5] it was 4.45 µM (active); in [2], 15.9 µM (active); in experiment [3], 22.3 µM (active).

As for `COc1ccc2sc(C(=O)Nc3nnn[nH]3)c(OC(C)C)c2c1`, the Potency in [1] was 30.5 µM (active); in experiment [4], 27.2 µM (active); in [5] it was 17.2 µM (active); in experiment [2] it was 24.5 µM (active).

On to `c1cc(OCC2CO2)cc(OCC2CO2)c1` (configuration not stated), for which the Potency in experiment [1] is 0.856 µM (active); in experiment [4], 0.0763 µM (active); in experiment [5], 1.36 µM (active). Also, the Potency entry in experiment [6] and in [3] was “inactive” each time.

Turning to `CCOC(=O)N1CCC(=C2c3ccc(Cl)cc3CCc3cccnc32)CC1`, the Potency in experiment [1] was 8.41 µM (active) and 8.63 µM (active); in experiment [4], 7.5 µM (active) and 9.69 µM (active); in [5], 9.44 µM (active) and 10.9 µM (active); in [2], 17.4 µM (active).

In the case of `O=C(c1ccccc1)c1cc(Cl)ccc1O`, the Potency result in experiment [1], in experiment [4], in experiment [5] and in experiment [3] was “inactive” throughout.

Consider `CN1CCN(C2Cc3ccccc3Sc3ccc(Cl)cc32)CC1` (configuration not stated), for which the Potency in experiment [1] was 5.96 µM (active); in [4] it was 6.68 µM (active); in [5], 9.44 µM (active). Besides, the compound was called inactive in [7]. The Potency entry in [6] and in experiment [9] was “inactive” throughout.

Turning to `CN(C)c1ccc(N=Nc2ccccc2C(=O)O)cc1`, the Potency entry in experiment [1], in [4], in [2] and in experiment [3] was “inactive” throughout.

Regarding `CCC(C)c1cc([N+](=O)[O-])cc([N+](=O)[O-])c1OC(=O)OC(C)C` (configuration not stated), the Potency in [1] is 30.6 µM (active); in experiment [4], 48.6 µM (active); in experiment [5] it was 30.6 µM (active); in experiment [3] it was 54.5 µM (active); in [9] it was 27.3 µM (active). Also, the Potency result in [6] was “inactive”.

Turning to `Clc1ccc(C(Cn2ccnc2)OCc2ccsc2Cl)c(Cl)c1` (configuration not stated), the Potency is 7.5 µM (active) in experiment [1], 11.9 µM (active) in experiment [4], 13.3 µM (active) in experiment [5] and 26.8 µM (active) in experiment [2]. Further, the Potency entry in experiment [3] was “inactive”.

For the compound `CCN1CCN(c2cc(-c3ccc(F)cc3)c3c(n2)CCCCCC3)CC1`, the Potency result in experiment [5], in experiment [2], in experiment [8], in experiment [6], in experiment [3] and in experiment [9] was “inactive” each time.

For `CCCOc1sc(C(=O)N2CCC(c3cc(CN)ccc3F)CC2)c(C)c1Br`, the Potency in [1] was 14.1 µM (active); in [4] it was 17.7 µM (active); in experiment [5], 14.1 µM (active); in experiment [2] it was 20 µM (active); in [3] it was 49.9 µM (active); in [9], 44.5 µM (active). Besides, the Potency result in experiment [6] is “inactive”.

As for `O=C1c2c(O)ccc(O)c2C(=O)c2c(NCCNCCO)ccc(NCCNCCO)c21`, the Potency in experiment [1] was 0.0072 µM (active); in experiment [4], 0.0101 µM (active); in experiment [8], 0.512 µM (active); in experiment [3], 9.43 µM (active); in experiment [9], 5.07 µM (active). Moreover, in experiment [6], the Potency entry was “inactive”.

As to `O=C(Nc1ccc(Cl)c(Cl)c1)c1cc(Cl)cc(Cl)c1O`, the Potency in experiment [1] is 6.11 µM (active); in experiment [4], 4.86 µM (active); in experiment [5], 4.86 µM (active); in [2], 1.95 µM (active); in [3] it was 12.2 µM (active).

In the case of `O=C1C=CC(=O)N1c1ccccc1`, the Potency is 1.09 µM (active) in experiment [1]; 1.22 µM (active) in [4]; 1.37 µM (active) in [5]; 12.3 µM (active) in experiment [2]; 48.6 µM (active) in experiment [3]; 27.3 µM (active) in experiment [9]. The Potency result in [6] is “inactive”.

Regarding `O[C@@H](c1cc(C(F)(F)F)nc2c(C(F)(F)F)cccc12)[C@H]1CCCCN1`, the Potency was 4.73 µM (active) in experiment [1], 4.73 µM (active) in [4], 5.31 µM (active) in [5] and 23.9 µM (active) in experiment [2].

With `O=C(NO)c1ccccc1`, the Potency in experiment [4] was 44.9 µM (active); in experiment [5], 50.4 µM (active). In addition, the Potency entry in [6], in [3] and in experiment [9] was “inactive” throughout.

Take `C=C[C@](C)(O)CC[C@@H]1[C@@]2(C)CCCC(C)(C)[C@@H]2CC[C@@]1(C)O`: the Potency in experiment [1] was 24.3 µM (active); in experiment [4], 19.3 µM (active); in experiment [5], 19.3 µM (active). The Potency entry in experiment [3] was “inactive”.

For the compound `CCN(CC)CCOc1ccc(C(O)(Cc2ccc(Cl)cc2)c2ccc(C)cc2)cc1` (configuration not stated), the Potency in [1] is 2.11 µM (active); in experiment [4], 2.11 µM (active); in experiment [5], 2.98 µM (active); in experiment [2] it was 16.9 µM (active).

Turning to `CC(=O)Oc1ccc(C2(c3ccc(OC(C)=O)cc3)Oc3ccccc3NC2=O)cc1`, the Potency result in experiment [2] and in [3] was “inactive” in each case.

As to `COC(=O)C1=C(C)NC(C)=C(C(=O)OCCCN2CCC(c3ccccc3)(c3ccccc3)CC2)C1c1cccc([N+](=O)[O-])c1` (configuration not stated), the Potency was 4.73 µM (active) in [1]; 6.68 µM (active) in experiment [4]; 6.68 µM (active) in [5]; 21.3 µM (active) in experiment [2]; 16.9 µM (active) in experiment [8]. Also, in [6], the Potency entry is “inactive”.
